# Bioassay records as filed in PubChem BioAssay.
# HT1080NT lethal – qHTS for induction of synthetic lethality in tumor cells producing 2HG: qHTS for the HT-1080-NT fibrosarcoma cell line | HT-1080-NT fibrosarcoma viability, CellTiter-Glo ATP luminescence, 48 h | Potency, µM (highest dose often 46.1 µM), most hits filed as cytotoxic | 360,000 compounds, 1.6% hits;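 note: NT is the 2HG producing partner of a matched IDH1 knockdown line; nearly all actives have a fitted effect of over 55% in size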
#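 A 48-hour cytotoxicity screen used HT-1080-NT cells plated 2 hours before compound delivery. ATP-based CellTiter-Glo luminescence measured viability, normalized to DMSO and no-cell controls.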
# TGFb SMAD3 inh – qHTS for Inhibitors of TGF-b; 410,000 compounds, 1.2% hits; AID 588855, 2011; HepG2 CAGA-GFP TGF-b/SMAD3 reporter, GFP fluorescence, 18 h; TGF-beta stimulated, 500 pg/mL final; Potency, µM (series often up to 46.1 µM), usual class: inhibitors; note: nearly all actives have a fitted effect of over 65% in size
#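 Smad-responsive CAGA-GFP expression was quantified in HEPG2 cells exposed to compounds and 500 pg/mL final TGF-beta for 18 h at 37 degrees C; unstimulated wells defined full inhibition.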
# HepG2 viability – qHTS for Inhibitors of TGF-b: Cytotox Counterscreen. HepG2 CAGA-GFP viability, ATP luminescence, 18 h. Potency, µM (series often up to 46.1 µM), usual class: cytotoxic. 410,000 compounds, 0.76% hits. AID 588856, 2011
#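 HepG2 CAGA-GFP cells (1000/well, DMEM with 1% FBS) received compound, then TGF-beta at 500 pg/mL final, and were incubated 18 hours at 37 degrees C. Viability was read by CellTiter-Glo luminescence. Media-only wells were set as complete cell-killing and DMSO as no toxicity.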
# ATXN viability – Viability Counterscreen for Primary qHTS for Inhibitors of ATXN expression; S2 cells (HEK-293 line with an ATXN2-luciferase reporter) viability, CellTiter-Fluor protease fluorescence, 24 h; Potency, µM (highest dose often 56.7 µM), hits mostly cytotoxic; 400,000 compounds, 0.49% hits; AID 651635, 2014; note: nearly all actives have a fitted effect of over 40% in size
# ATXN2 expr inh – Primary qHTS for Inhibitors of ATXN expression. HEK-293 ATXN2-luciferase reporter, luminescence, 24 h. Potency, µM (top dose mostly 57 µM), hits mostly inhibitors. 360,000 compounds, 0.72% hits; note: nearly all actives have a fitted effect of over 55% in size
#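 qHTS (up to 57 uM final) was run with 24 h compound exposure of reporter cells at 37 °C. Each well was multiplexed: SteadyGlo luminescence measured ATXN2-luciferase expression after a fluorogenic Gly-Phe-AFC viability readout (25 uM final).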
# HT1080 IDH1KD tx – qHTS for induction of synthetic lethality in tumor cells producing 2HG: qHTS for the HT-1080-IDH1KD cell line. HT-1080 IDH1 knockdown viability, ATP luminescence, 48 h. Potency, µM (series often up to 46.1 µM), actives largely listed as cytotoxic. 360,000 compounds, 2% hits
#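 After a 2 h attachment period, IDH1KD HT-1080 cells took pin-transferred compound for 48 h at 37 °C; ATP-based luminescence after 10 min room-temperature reagent incubation reported viability.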
# Numbers stand for hits; - = inactive; ? = inconclusive; . = not tested or not shown. Rows were chosen to be rich in hits. Some 3.9% of all compounds tested hit in one or more screens of this group. Calls come from the whole dose curve; as a rule, active = well fitted curve in the direction sought with a large enough effect; inconclusive = small, poorly fitted or top-dose-only effect, or another doubt; inactive = no such curve, though single readings can be large; an effect the other way counts as inactive or inconclusive.
SMILES,HT1080NT lethal,TGFb SMAD3 inh,HepG2 viability,ATXN viability,ATXN2 expr inh,HT1080 IDH1KD tx
COc1ccc(N(C(=O)/C=C\C(=O)Nc2ccc(Cl)cc2)C(C(=O)NCc2ccco2)c2ccc(C)cc2)cc1 (configuration not stated),.,13µM,-,.,.,.
CCCC[C@@H]1CCCO[C@@](C(=O)NCc2ccc(S(C)(=O)=O)cc2)(C(F)(F)F)C1,.,?,-,.,.,.
Cc1cccc2c1-c1sc(C(=O)N3CCN(c4ccccc4)CC3)cc1CO2,.,-,-,-,-,.
COc1cc(CNC(C)(C)CO)cc(Br)c1OCc1ccc(Cl)cc1Cl,16.4µM,?,-,-,-,16.4µM
COc1cc(C(=O)NC2CCN(C)CC2)ccc1Nc1ncc2c(n1)N(Cc1ccccc1)CCC(=O)N2C,20.6µM,-,-,?,-,?
CCCCCn1c(=N)n(CC(O)COc2cccc(C)c2)c2ccccc21 (configuration not stated),.,?,-,20µM,32µM,.
C=CCN(C(=O)Cc1cccs1)c1nc(-c2ccc(S(C)(=O)=O)cc2)cs1,-,-,-,-,-,-
COc1ccc(-c2csc(N(CCCN(C)C)C(=O)c3ccccc3C)n2)cc1,?,?,10µM,-,?,?
CN(C)c1ccc(NC(=O)CSc2nc3ccccc3c(=O)n2C2CCCCC2)cc1,-,-,-,-,-,-
Cc1cccc(C)c1NC(=O)Cn1c(=O)n(Cc2ccc3c(c2)OCO3)c(=O)c2oc3ccccc3c21,.,-,-,.,.,.
CC(C)(C)C(=O)Nc1ccc2nc(SCCOc3ccccc3Cl)sc2c1,.,-,-,-,?,.
CCCCN(CCC#N)c1ccc(/C=C/c2ccnc3ccccc23)cc1,.,?,-,.,.,.
Cc1cccc(OCc2ccc(-c3nc(C#N)c(NCc4cccnc4)o3)o2)c1,.,?,-,22.4µM,28.2µM,.
Cc1ccc(S(=O)(=O)n2ccc3cccnc32)cc1,-,-,-,-,-,-
COc1ccc(OC)c(S(=O)(=O)ON2C(=O)c3ccccc3C2=O)c1,?,?,-,?,-,4.1µM
C1=Nc2ccccc2CN1c1ccccc1,-,-,-,-,-,-
Cc1cccc(Cn2c(SCc3ccc(C(=O)N4CCCCCC4)cc3)nc3ccncc32)c1,.,12.6µM,-,.,.,.
O=C(NCC1Cc2cccc(-c3ncccn3)c2O1)C1CCCO1 (configuration not stated),.,.,.,-,.,.
O=c1[nH]cnc2c1ncn2[C@H]1C[C@H](O)[C@@H](CO)O1,.,-,-,.,.,.
COc1ccc(C(=O)NNC2=C(C(=O)C(F)(F)F)CCC2)cc1,-,8.9µM,-,-,-,?
C[C@@H]1COC(=O)[C@H](Cc2ccc(F)cc2)CC/C=C/C[C@@H](CC(=O)N[C@@H](CO)Cc2ccccc2)C(=O)N1,-,-,-,-,-,-
O=c1cc(CSc2nnc(Nc3ccccc3F)s2)nc2sccn12,?,-,-,?,?,18µM
Cn1c(=O)[nH]c2ncn(C)c2c1=O,-,-,-,-,-,-
CCCCn1c(SCC(=O)/C(C#N)=C(\C)N)nc2ccccc2c1=O,-,-,-,-,-,-
O=C(CSc1oc(-c2ccc(F)cc2)nc1S(=O)(=O)c1ccc(Cl)cc1)c1ccccc1,.,-,-,-,-,.
CN1CCc2c(OCC(=O)N3N=C(c4cccs4)CC3c3ccc(F)cc3)cccc2C1=O (configuration not stated),23.1µM,?,-,-,-,?
